# Over roughly 33,000 sequences, “E-score (-0.5 to 0.5)” has its median near -0.016; the highest 2% begin near 0.31. The entries come from a sample that favours the highest values as a whole.
# Molecular target: Cst6 (UniProt P40535)
# Test: PBM E-score (8-mer binding enrichment) (E-score (-0.5 to 0.5)); higher = stronger / more preferred TF binding
# Settings: protein concentration: 200 nM; construct: GST-DNA-binding domain
# Protocol: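 Universal 'all 10-mer' protein binding microarrays (Agilent AMADID 015681) probed with GST-tagged S. cerevisiae TFs (full-length or DBD) made by in vitro transcription/translation (PURExpress), about 100-200 nM. Bound TF was detected with fluorescent anti-GST. Each ungapped 8-mer (which stands for itself and its reverse complement) is scored by the PBM enrichment score (E-score), a modified Wilcoxon-Mann-Whitney statistic from -0.5 to +0.5, computed with the Universal PBM Analysis Suite. Scale: above 0.35 generally sequence-specific binding.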
# Chain of UniProt P40535 (P40535 whole entry): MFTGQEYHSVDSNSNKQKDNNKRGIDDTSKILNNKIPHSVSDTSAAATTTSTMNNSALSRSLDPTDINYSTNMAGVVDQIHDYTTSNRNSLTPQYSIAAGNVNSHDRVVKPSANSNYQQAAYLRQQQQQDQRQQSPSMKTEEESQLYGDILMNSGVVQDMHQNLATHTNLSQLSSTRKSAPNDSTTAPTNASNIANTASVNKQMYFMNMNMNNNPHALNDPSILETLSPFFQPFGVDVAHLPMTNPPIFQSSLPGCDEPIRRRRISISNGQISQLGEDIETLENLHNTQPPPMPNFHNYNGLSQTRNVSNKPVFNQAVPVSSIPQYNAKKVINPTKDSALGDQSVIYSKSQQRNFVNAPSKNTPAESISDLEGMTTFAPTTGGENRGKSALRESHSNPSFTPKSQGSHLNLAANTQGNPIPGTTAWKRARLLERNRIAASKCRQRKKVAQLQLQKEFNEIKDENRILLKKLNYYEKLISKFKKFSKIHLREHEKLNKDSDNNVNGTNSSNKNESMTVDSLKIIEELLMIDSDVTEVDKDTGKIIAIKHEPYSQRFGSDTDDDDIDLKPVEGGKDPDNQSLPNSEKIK
row,Sequence,PBM E-score
1,CAGCGTGA,0.0151
2,ACGTATGA,0.432
3,AAGGGACA,-0.141
4,CTAATGAC,0.252
5,GTAATAAA,0.352
6,CCATTGCC,0.0353
7,ATTACGGC,0.266
8,GACAGAAA,0.311
9,ATCCCAGG,-0.234
10,CAACCACC,-0.251
11,AAGGTAAT,0.129
12,CATCGTCC,0.14
13,ACTACGTA,0.343
14,AGTCAACC,-0.219
15,AATGACCG,0.178
16,CCGTATAA,0.225
17,ACAAGTTG,-0.0486
18,CATCATCC,0.345
19,GCCTTAAA,0.151
20,ACCGCCGT,0.209
21,ATCATCAC,0.341
22,GAGGAGGA,-0.288
23,CAATTACA,0.223
24,ACTCGTCA,0.351
25,CTGCGTTA,-0.204

row,Sequence,PBM E-score
1,CGTAGATC,0.143
2,AGGATGTG,-0.232
3,ATGATGAG,0.232
4,CGAATTAG,0.0675
5,GTGTAAGA,0.0158
6,GTCATTTA,0.368
7,ACCTAGGG,-0.159
8,CGTATGGC,0.23
9,ACTCCTTC,-0.234
10,TCGGCGCA,0.071
11,AATTGCGG,-0.0187
12,AAAAATTC,0.186
13,ATCCCGTG,0.0123
14,GCCGGAGC,-0.249
15,GATAGTAA,0.14
16,AGTCATGA,0.124
17,AGGTTCCA,-0.124
18,ACGATTCT,0.039
19,ATTTATTA,0.357
20,GTAATCAC,0.225
21,AACGAAAT,0.156
22,ATTTGCTA,0.156
23,AAGCACGT,0.0741
24,AGGAGCTG,-0.256
25,GAATATAA,0.111

row,Sequence,PBM E-score
1,CACGCTAC,-0.134
2,AGTCACAG,-0.0682
3,CAATATTG,0.306
4,CCTTCTCG,-0.264
5,CATCTAAA,0.194
6,GACGACGC,0.074
7,CCGTGACG,0.417
8,CGAATGAA,0.0688
9,AGACGTTA,0.0355
10,ACGATGAA,0.154
11,TAGCGTCA,0.399
12,ATCGTCAA,0.223
13,AATGATGT,0.41
14,AATAATCA,0.209
15,AGTCATAA,0.217
16,AGTGATGG,0.0422
17,TGACGAAA,0.477
18,TACCGTCA,0.345
19,AATTATCC,0.188
20,AATCATAG,0.189
21,CACCTCGG,0.02
22,CAGGACAA,0.0953
23,GTAATGGA,0.353
24,CGTAATTA,0.362
25,GTGCCGTA,0.389

row,Sequence,PBM E-score
1,AACCCACC,0.0456
2,GCGATGAA,0.0225
3,CATGACAC,0.328
4,GGACGTGA,-0.0809
5,GCCGTAAA,0.243
6,CTGATGAA,0.0772
7,CATTACGA,0.205
8,CGTTAGAA,0.101
9,CATACATG,0.0541
10,ACGTATTG,0.238
11,AGGTCATG,0.221
12,CACAGGAA,-0.0714
13,AACTCGAG,-0.0652
14,CGGGCGAC,-0.319
15,CAGGGTTA,-0.124
16,AGGTCAAG,-0.0961
17,GGGAGTCA,-0.153
18,TAGCGAGA,-0.0782
19,CCCCTACG,-0.298
20,ACTGACGC,0.243
21,CAATAAGA,0.181
22,CTGATATA,0.179
23,CGGCATAA,0.135
24,ATAACGTA,0.398
25,GCGGCGCA,0.197

row,Sequence,PBM E-score
1,GAGCAGGA,-0.154
2,CTCCTAGA,-0.09
3,ATTGATTG,0.237
4,TACGTCTA,0.188
5,ACGTCACC,0.496
6,ACCGTCCC,-0.173
7,GATTACGC,0.329
8,CAAGAGGC,0.0779
9,AATGACAA,0.267
10,CCTCGTCG,-0.0925
11,CTGACGGC,0.111
12,CCGTAAGC,-0.0303
13,AACGTAAT,0.453
14,AGCTGTGA,0.135
15,CTTCCTCC,-0.235
16,TGCGCCAA,-0.0304
17,GTAATAGA,0.0316
18,AAAGCGCC,0.113
19,GGAGGCCA,-0.314
20,GACCGTCA,0.137
21,ATGACACC,0.228
22,CCCAGTAC,-0.202
23,CTACTCAC,0.212
24,CGTAATAC,0.366
25,AGCCGCAA,-0.127

row,Sequence,PBM E-score
1,CAGACGTC,0.113
2,CTCGCTAA,0.0589
3,AAGGGACT,-0.229
4,CTATTCAA,0.197
5,TATCATCA,0.341
6,GGTCACGA,0.0109
7,AGGGCTTG,-0.0617
8,CAATTACG,0.346
9,AGGGTGAG,-0.176
10,GGTCATTA,0.178
11,ACATGACG,0.435
12,AGGACGCC,-0.147
13,GTGATGTA,0.465
14,ATTCGTCA,0.423
15,ACGGCGCA,0.349
16,GTAATGAA,0.268
17,AAAGGCAC,0.189
18,CATGATAA,0.155
19,AAATTTAT,0.234
20,GACGTAAA,0.374
21,GTCTCCCA,-0.244
22,AGTGGCGC,0.00481
23,ACGTCAAC,0.484
24,CGTCATCC,0.473
25,CTAGTTCC,0.0382

row,Sequence,PBM E-score
1,ATATAAAC,0.295
2,CCTTCCGA,-0.149
3,CGCACGGC,0.375
4,ACACGTAA,0.366
5,GATGATGC,0.328
6,ACGCCGCG,0.302
7,CCGGCGCG,-0.0219
8,AATATTAG,0.185
9,ACATGGGT,0.00268
10,CGTCAGAA,0.286
11,ATTCCCGG,0.041
12,CACATCAC,0.217
13,ATCCCGGA,-0.249
14,TCCGTAAA,-0.0237
15,ATTGCCTA,-0.141
16,AGGAACTC,-0.0807
17,GCACGCAA,-0.0783
18,CAAATAAC,0.37
19,ATTATGTC,0.359
20,GTACGTTA,0.124
21,TGACGTCA,0.5
22,AGTGACGG,0.301
23,GCTTAGAC,-0.195
24,ACTTAACT,0.0697
25,CCCACGGG,-0.214

row,Sequence,PBM E-score
1,ATGTTGGC,-0.0418
2,AGATTGAG,0.228
3,AGAAAAAT,0.17
4,AGTCGTAT,-0.0183
5,ATATTAAA,0.355
6,CCATGACA,0.271
7,GGTATTTA,0.0257
8,GCATGACA,0.288
9,CCGCAGCA,0.0617
10,CACACGGC,0.293
11,CATCTGAA,0.037
12,ATGACGGA,0.417
13,GTCTAGAA,-0.0503
14,CATTGCCC,-0.241
15,AAACAAAT,0.192
16,CATTCCCG,0.0388
17,GCGACTAA,0.0201
18,GACGTCCC,0.016
19,GCGCCGCC,0.25
20,AATATATA,0.239
21,CGTCACGC,0.441
22,CTTCGATA,0.178
23,AAGCGTGA,0.141
24,AGCCGCAT,0.338
25,ATGACGAA,0.472

row,Sequence,PBM E-score
1,TACGTAAA,0.42
2,ACAATGGG,0.0198
3,AAGGCGTA,0.0577
4,GTAGCCGA,-0.191
5,CCAATTGG,-0.0187
6,AGGACGCA,-0.209
7,TCGGAAAA,0.113
8,ACGGCAAA,0.28
9,AGCTGAGA,-0.101
10,ACATGCAT,0.0333
11,ACGTACGG,0.149
12,CTAATCTA,-0.0326
13,ATGTGTCA,0.286
14,ATCATCAT,0.355
15,CTCACTCA,0.0247
16,ACGTATTA,0.33
17,ATGATGAA,0.367
18,CCCATAAA,-0.0662
19,TAACGTGA,0.284
20,CTGACATA,0.324
21,ATAAGCTC,-0.0286
22,ATACATAA,0.258
23,GATAACCA,-0.0596
24,ATATGATG,0.333
25,GGATATAA,0.236

row,Sequence,PBM E-score
1,ATCATCCA,0.0994
2,ACCGTCAT,0.418
3,ACCCCTTG,-0.33
4,CGCACGGA,0.154
5,GCACGGCC,0.23
6,TAATATAA,0.358
7,AGCATCAT,0.251
8,CGGTCCTC,-0.133
9,ATTTGTGA,0.146
10,CAGGCTAC,-0.249
11,CAATATAA,0.312
12,ACAGATCC,0.0419
13,AAACCCGT,0.0445
14,GGTACGAA,0.0828
15,ATTAAAAC,0.213
16,GTGCCGGA,-0.104
17,GACGTTAC,0.315
18,AGATGTAA,0.27
19,CAAACGCG,0.0743
20,CCTGCACA,-0.179
21,CGGACGCA,-0.0966
22,AAATCCTA,0.0429
23,ACTGATGA,0.173
24,ACGTGACA,0.248
25,GTAATAAC,0.197

row,Sequence,PBM E-score
1,ACTCATTG,-0.129
2,ACTACCGC,-0.0306
3,AGAAATTG,0.27
4,ATCATCTA,0.151
5,TTTAAAAA,0.0985
6,AGTAGGTA,-0.0379
7,GCGGGGTA,-0.201
8,ACCCGACT,-0.16
9,AGATGATA,0.211
10,GATGACAA,0.333
11,GGATTGCA,0.0154
12,ATGGAGCA,0.0798
13,CATACGTC,0.405
14,CAACGTAG,0.0788
15,GCGGTGCC,-0.0111
16,GAACGTCA,0.442
17,AGGTCCAT,-0.0689
18,CATTTCAA,0.222
19,CGCCCCAA,0.0361
20,CCGATTTC,-0.121
21,GGGTCAGA,-0.219
22,ACCAGCAT,-0.104
23,CTGACGCC,0.119
24,ACCGGGTG,-0.19
25,GTGACATA,0.471

row,Sequence,PBM E-score
1,AATATTGC,0.257
2,CATTTAGA,0.136
3,ACAAGGCG,0.223
4,CAGGTGAC,0.258
5,CATACGGC,0.321
6,ATCAGTTC,-0.0191
7,ATTACGGA,0.154
8,AACGCCGA,0.23
9,TACATTAA,0.19
10,ATTATATC,0.327
11,GTTACGGA,0.11
12,AACATCAT,0.378
13,GCGCGGCA,0.264
14,ACGGCGGC,0.156
15,ATAATCTA,0.0831
16,GGGACGTA,0.0851
17,CATACTCC,0.0426
18,AGACAACA,0.0611
19,CGAAAGCA,-0.0132
20,ATCATCCC,0.154
21,ATAATCAG,0.106
22,GACGTCAC,0.495
23,ACGGCGTA,0.358
24,ATTAAGAC,-0.0411
25,GGGGCTTA,-0.346

row,Sequence,PBM E-score
1,CTCACGTC,0.14
2,GACACCAC,-0.0664
3,CTCATGAA,0.158
4,GAGCAAAA,0.0129
5,ATATTTAC,0.175
6,AAATTATG,0.164
7,CGGCTAGA,-0.038
8,ACGCGTCC,-0.129
9,GCTGTCAC,0.0464
10,ACAGGGTC,-0.231
11,CACCGCAG,-0.116
12,GTTGCCGA,0.0213
13,GTCACATA,0.245
14,GGCGTCTA,0.0648
15,GCGTAAGC,0.0902
16,CCGTCATC,0.385
17,CATGATGC,0.28
18,GGTTCTAC,-0.204
19,CGACGGCA,-0.00873
20,AATCATCA,0.308
21,CTGTCGCA,-0.146
22,CCGTGACA,0.15
23,AATATATG,0.171
24,GCGTCATA,0.463
25,CCCGTATA,-0.0644

row,Sequence,PBM E-score
1,GCTTCGAA,-0.0925
2,ACCCCCGC,-0.33
3,AATTATGA,0.359
4,GGGACGCA,-0.173
5,ATGATAAC,0.263
6,AGGGCATC,-0.0843
7,GCCGTGAA,0.184
8,TCGTTACA,0.0818
9,GACGTAAC,0.46
10,CGTCTACC,-0.0234
11,TTAATTAA,0.0995
12,AGCGGTCC,-0.134
13,AAAGATAA,0.308
14,GGGTCACC,-0.153
15,AGTAACTG,0.00693
16,CACAGTGG,-0.124
17,AAAAATAT,0.309
18,TATGCTAA,0.0861
19,CTCGGACC,-0.18
20,GTGCGGCA,0.311

# From the supplement of paper PMC3334620
